“And” between values parts separate entries of the source, which are not always exact repeats. Identical values can stand only once. Hit rate of the full screen: of about 5,500 compounds, about 2,000 (36%) were called active. Not shown: some 18% with an inconclusive outcome. Cut-off read from the data, not from the text of the source: active = normalized growth mostly below about 0.91 (no sharp cut-off); inconclusive = no clear call, values can overlap the other calls; inactive = mostly above about 0.92. The list shows a part of the results.
Assay: chemical genetic growth profiling, strain panel (AID 1159580);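 note: tested at 20 µM; growth read once vehicle control cultures reached saturation at 30 °C; 1 = growth at the plate median or of vehicle wells; lower values mean less growth of the strain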
Conditions: growth OD

Measured: normalized growth

CC(=O)N1CCCC1C(=O)O (configuration not stated)
inactive: S. cerevisiae deletion strains, locus YAL013W, strain DEP1, stronger effect = lower value 1.01 | S. cerevisiae deletion strains, locus YBR021W, strain FUR4, stronger effect = lower value 0.977 | S. cerevisiae deletion strains, locus YBR229C, strain ROT2, stronger effect = lower value 1.01 | S. cerevisiae deletion strains, locus YCL029C, strain bik1, stronger effect = lower value 1.03 | S. cerevisiae deletion strains, locus YDL035C, strain GPR1, stronger effect = lower value 1.02 | S. cerevisiae deletion strains, locus YDL074C, strain BRE1, stronger effect = lower value 1.02 | S. cerevisiae deletion strains, locus YDL101C, strain DUN1, stronger effect = lower value 1.01 | S. cerevisiae deletion strains, locus YDL134C, strain PPH21, stronger effect = lower value 1.01 | S. cerevisiae deletion strains, locus YDL185W, strain tfp1, stronger effect = lower value 1.02 | S. cerevisiae deletion strains, locus YDL192W, strain arf1, stronger effect = lower value 1.03 | S. cerevisiae deletion strains, locus YDR101C, strain arx1, stronger effect = lower value 1.02 | S. cerevisiae deletion strains, locus YDR150W, strain NUM1, stronger effect = lower value 1.01 | S. cerevisiae deletion strains, locus YDR162C, strain NBP2, stronger effect = lower value 1.01 | S. cerevisiae deletion strains, locus YDR318W, strain mcm21, stronger effect = lower value 1.02 | S. cerevisiae deletion strains, locus YDR388W, stronger effect = lower value 1.02 | S. cerevisiae deletion strains, locus YDR502C, strain sam2, stronger effect = lower value 1.02 | S. cerevisiae deletion strains, locus YEL061C, strain CIN8, stronger effect = lower value 1.01 | S. cerevisiae deletion strains, locus YER110C, stronger effect = lower value 1.03 | S. cerevisiae deletion strains, locus YER155C, strain BEM2, stronger effect = lower value 1 | S. cerevisiae deletion strains, locus YER167W, strain BCK2, stronger effect = lower value 1.01 | S. cerevisiae deletion strains, locus YGL078C, strain dbp3, stronger effect = lower value 1.02 | S. cerevisiae deletion strains, locus YGL086W, strain mad1, stronger effect = lower value 1.01 | S. cerevisiae deletion strains, locus YGL248W, strain PDE1, stronger effect = lower value 1.01 | S. cerevisiae deletion strains, locus YGR078C, strain PAC10, stronger effect = lower value 1 | S. cerevisiae deletion strains, locus YGR135W, strain pre9, stronger effect = lower value 1.02 | S. cerevisiae deletion strains, locus YGR229C, strain SMI1, stronger effect = lower value 0.99 | S. cerevisiae deletion strains, locus YGR252W, strain gcn5, stronger effect = lower value 1.03 | S. cerevisiae deletion strains, locus YHR030C, strain SLT2, stronger effect = lower value 1.01 and 0.953 | S. cerevisiae deletion strains, locus YHR079C, strain IRE1 (second series), stronger effect = lower value 1.02 | S. cerevisiae deletion strains, locus YHR079C, strain IRE1, stronger effect = lower value 0.975 | S. cerevisiae deletion strains, locus YHR094C, strain hxt1, stronger effect = lower value 1.02 | S. cerevisiae deletion strains, locus YHR129C, strain ARP1, stronger effect = lower value 1.01 | S. cerevisiae deletion strains, locus YHR200W, strain rpn10, stronger effect = lower value 1.03 | S. cerevisiae deletion strains, locus YIL066C, strain RNR3, stronger effect = lower value 1.02 | S. cerevisiae deletion strains, locus YIL073C, strain SPO22, stronger effect = lower value 1.08 | S. cerevisiae deletion strains, locus YIL125W, strain kgd1, stronger effect = lower value 1.02 | S. cerevisiae deletion strains, locus YIR030C, strain dcg1, stronger effect = lower value 1.02 | S. cerevisiae deletion strains, locus YJL095W, strain BCK1, stronger effect = lower value 1.01 and 0.981 | S. cerevisiae deletion strains, locus YJL134W, strain LCB3, stronger effect = lower value 1.01 | S. cerevisiae deletion strains, locus YJL168C, strain set2, stronger effect = lower value 1.02 | S. cerevisiae deletion strains, locus YJL187C, strain SWE1 (second series), stronger effect = lower value 1.02 | S. cerevisiae deletion strains, locus YJR043C, strain POL32, stronger effect = lower value 0.995 | S. cerevisiae deletion strains, locus YJR066W, strain TOR1, stronger effect = lower value 0.872 | S. cerevisiae deletion strains, locus YJR075W, strain HOC1, stronger effect = lower value 1 | S. cerevisiae deletion strains, locus YKL009W, strain mrt4, stronger effect = lower value 1.02 | S. cerevisiae deletion strains, locus YKL068W, stronger effect = lower value 1.03 | S. cerevisiae deletion strains, locus YKL085W, strain MDH1 (second series), stronger effect = lower value 1.01 | S. cerevisiae deletion strains, locus YKL085W, strain MDH1, stronger effect = lower value 1.01 | S. cerevisiae deletion strains, locus YKL190W, strain CNB1, stronger effect = lower value 1.01 | S. cerevisiae deletion strains, locus YKR001C, strain vps1, stronger effect = lower value 1.02 | S. cerevisiae deletion strains, locus YLR039C, strain RIC1, stronger effect = lower value 1.03 | S. cerevisiae deletion strains, locus YLR058C, strain SHM2, stronger effect = lower value 1.01 | S. cerevisiae deletion strains, locus YLR102C, strain apc9, stronger effect = lower value 1.02 | S. cerevisiae deletion strains, locus YLR113W, strain HOG1, stronger effect = lower value 1.01 | S. cerevisiae deletion strains, locus YLR262C, strain YPT6, stronger effect = lower value 1.05 | S. cerevisiae deletion strains, locus YLR268W, strain sec22, stronger effect = lower value 1.03 | S. cerevisiae deletion strains, locus YLR330W, strain CHS5, stronger effect = lower value 1.01 | S. cerevisiae deletion strains, locus YLR342W, strain FKS1 (second series), stronger effect = lower value 0.987 | S. cerevisiae deletion strains, locus YLR371W, strain rom2, stronger effect = lower value 1.01 | S. cerevisiae deletion strains, locus YLR418C, strain cdc73, stronger effect = lower value 1.04 | S. cerevisiae deletion strains, locus YML016C, strain PPZ1, stronger effect = lower value 1.01 | S. cerevisiae deletion strains, locus YML032C, strain rad52, stronger effect = lower value 1.02 | S. cerevisiae deletion strains, locus YML124C, strain tub3, stronger effect = lower value 1.03 | S. cerevisiae deletion strains, locus YMR078C, strain ctf18, stronger effect = lower value 1.04 | S. cerevisiae deletion strains, locus YMR223W, strain ubp8, stronger effect = lower value 1.01 | S. cerevisiae deletion strains, locus YMR263W, strain SAP30, stronger effect = lower value 1 | S. cerevisiae deletion strains, locus YMR307W, strain GAS1, stronger effect = lower value 0.996 | S. cerevisiae deletion strains, locus YNL067W, strain RPL9B, stronger effect = lower value 1 | S. cerevisiae deletion strains, locus YNL128W, strain TEP1, stronger effect = lower value 1.01 | S. cerevisiae deletion strains, locus YNL153C, strain GIM3, stronger effect = lower value 1 | S. cerevisiae deletion strains, locus YNL183C, strain NPR1, stronger effect = lower value 0.883 | S. cerevisiae deletion strains, locus YNL233W, strain BNI4, stronger effect = lower value 1.01 | S. cerevisiae deletion strains, locus YNL250W, strain rad50, stronger effect = lower value 1.02 | S. cerevisiae deletion strains, locus YNL271C, strain bni1, stronger effect = lower value 1.03 | S. cerevisiae deletion strains, locus YNL298W, strain CLA4, stronger effect = lower value 1.04 | S. cerevisiae deletion strains, locus YNL307C, strain MCK1, stronger effect = lower value 1.03 | S. cerevisiae deletion strains, locus YNL322C, strain KRE1, stronger effect = lower value 1.01 | S. cerevisiae deletion strains, locus YNR052C, strain pop2, stronger effect = lower value 1.03 | S. cerevisiae deletion strains, locus YOL006C, strain TOP1, stronger effect = lower value 1.03 | S. cerevisiae deletion strains, locus YOL012C, strain htz1 1.51 | S. cerevisiae deletion strains, locus YOL147C, strain pex11, stronger effect = lower value 1.02 | S. cerevisiae deletion strains, locus YOR061W, strain CKA2, stronger effect = lower value 1.01 | S. cerevisiae deletion strains, locus YOR069W, strain VPS5, stronger effect = lower value 1 | S. cerevisiae deletion strains, locus YOR136W, strain idh2, stronger effect = lower value 1.02 | S. cerevisiae deletion strains, locus YOR144C, strain elg1, stronger effect = lower value 1.02 | S. cerevisiae deletion strains, locus YOR184W, strain ser1, stronger effect = lower value 1.03 | S. cerevisiae deletion strains, locus YOR231W, strain MKK1, stronger effect = lower value 0.979 | S. cerevisiae deletion strains, locus YOR316C, strain cot1, stronger effect = lower value 1.02 | S. cerevisiae deletion strains, locus YPL055C, strain LGE1, stronger effect = lower value 1 | S. cerevisiae deletion strains, locus YPL241C, strain CIN2, stronger effect = lower value 1.01 | S. cerevisiae deletion strains, locus YPL256C, strain CLN2, stronger effect = lower value 0.941 | S. cerevisiae deletion strains, locus YPR119W, strain clb2, stronger effect = lower value 1.02 | S. cerevisiae deletion strains, locus YPR141C, strain kar3, stronger effect = lower value 1.03 | S. cerevisiae deletion strains, locus YPR163C, strain tif3, stronger effect = lower value 1.02 | S. cerevisiae deletion strains, locus YPR167C, strain met16, stronger effect = lower value 1.01 | S. cerevisiae deletion strains, strain wtn01, stronger effect = lower value 1.02 | S. cerevisiae strains, strain wild type, stronger effect = lower value 1
